According to the supplement of paper PMC8728848:
Many of the other results were omitted from the sample, so the strongest signals are more common in it than they were.

B1: PX9961J-bvu-499-24-499 (Bacteroides vulgatus) (protein)
chain: LNTDPSTAVPSDDAIKNIDDAQVALNGIYRLASAHSYYGDNYLYYADCRGEDVQARINKGAGRRVSPYYFFDVTADDNFNITLVWNQPYKVIHQANSLIEKLDAGNAGNARPEEVARIKSEALAMRGLALFDLTRLFGMPYTLDNGASLGVPIEIQTTLEDHAPERNTVAQCYEQVLKDLNDALGGLTKEKHDAYMNYWSVKALLSRVYLYMNDNENALKCAEEVINDNGGIYRLFTHDEYPSVWGKDFNSESLFEFYFTMSEPSGGSGGEGAPMVYADNVKDWNNLILTKAYLDLLNEDPEDVRHVFPHLPENAVADTLPVAAKGQPKYLIKYPGKSGSVTDAVSTVNPQDNDLCILRLSEVYLNAAEAAFKIGNTEKALTYLNAIVTRANPAKSVTSADLSLERILKERRKELVGEGHAFFDYMRNGKSVDRSGGWHLTMPEDARVIAPSDPRVALPIPQTEIDANPNIVQNPR
B2: DrGal9 (Danio rerio) (protein)
chain: MAFYQQPPYYNPRIPFSGPIQGGLQDGKSIIISGRVLPGANRFHVNLQCGSHSEANVALHFNPRYEDTDYVVNNSYLNRTWGSEERKYESPFAQGQTFTLQILVAQDKYKISTNGRHFMDYKHRIPFTQVDTVAVEGMVEVNSVAFQNPAGFIPPQAGYAPQYAVPPGCGFPAFPSAPNYTIPHKTVMNGGLHPGKNIVINGVVNPNAKSIIFNLCYRSGIAFHYNPRFDENVVVRNTNQMEKWGAEERFGGLPFHKGQPFQVTISCNPQHYNVFVNGKQEHTYKHRYTKLNDIDILEICGDLQLTSVQA

Columns and labels:
Assay in all cases: glycan array binding signal (z-score within array); higher = stronger binding
Settings in all cases: glycan notation: IUPAC condensed, linker removed
[1] = target: Neu5Ac(a2-3)Gal(b1-4)GlcNAc(b1-2)[Neu5Ac(a2-3)Gal(b1-4)GlcNAc(b1-4)]Man(a1-3)[GlcNAc(b1-4)][Neu5Ac(a2-3)Gal(b1-4)GlcNAc(b1-2)[Neu5Ac(a2-3)Gal(b1-4)GlcNAc(b1-6)]Man(a1-6)]Man(b1-4)GlcNAc(b1-4)GlcNAc
Method in brief: (§1)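 Columns mapping to the same glycan were averaged after glycan names were converted to IUPAC-condensed notation. The data come from 3228 arrays in the Consortium for Functional Glycomics database, limited to those with an available protein sequence. Binding is reported as a within-array Z-score averaged across arrays of one protein sequence and across linkers.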

[2] = target: Neu5Ac(a2-3)Gal(b1-4)[Fuc(a1-3)]GlcNAc(b1-6)[Gal(b1-3)]GalNAc
Method in brief: as §1

[3] = target: Neu5Ac(a2-3)[GalNAc(b1-4)]Gal(b1-4)GlcNAc(b1-3)GalNAc
Method in brief: as §1

[4] = target: Neu5Ac(a2-6)Gal(b1-4)GlcNAc(b1-2)Man(a1-3)Man(b1-4)GlcNAc(b1-4)GlcNAc
Method in brief: as §1

[5] = target: Neu5Ac(a2-6)Gal(b1-4)GlcNAc(b1-3)[Neu5Ac(a2-6)Gal(b1-4)GlcNAc(b1-6)]GalNAc
Method in brief: as §1

[6] = target: Neu5Ac(a2-8)Neu5Gc(a2-3)Gal(b1-4)GlcNAc
Method in brief: as §1

[7] = target: Neu5Ac9Ac(a2-3)Gal(b1-4)GlcNAc
Method in brief: as §1

[8] = target: Fuc(a1-2)Gal(b1-3)GlcNAc(b1-3)[Neu5Ac(a2-6)Gal(b1-4)GlcNAc(b1-6)]Gal(b1-4)Glc
Method in brief: as §1

[9] = target: Fuc(a1-2)Gal(b1-4)GlcNAc(b1-3)Gal(b1-4)GlcNAc(b1-2)Man(a1-3)[Fuc(a1-2)Gal(b1-4)GlcNAc(b1-3)Gal(b1-4)GlcNAc(b1-2)Man(a1-6)]Man(b1-4)GlcNAc(b1-4)GlcNAc
Method in brief: as §1

[10] = target: Fuc(a1-2)Gal(b1-4)GlcNAc(b1-3)GalNAc
Method in brief: as §1

[11] = target: Fuc(a1-2)Gal6S(b1-3)GlcNAc
Method in brief: as §1

[12] = target: Fuc(a1-2)[Gal(a1-3)]Gal(b1-4)GlcNAc
Method in brief: as §1

[13] = target: Fuc(a1-2)[Gal(a1-3)]Gal(b1-4)GlcNAc(b1-2)Man(a1-3)[Fuc(a1-2)[Gal(a1-3)]Gal(b1-4)GlcNAc(b1-2)Man(a1-6)]Man(b1-4)GlcNAc(b1-4)GlcNAc
Method in brief: as §1

[14] = target: Fuc(a1-2)[GalNAc(a1-3)]Gal(b1-4)GlcNAc
Method in brief: as §1

[15] = target: Fuc(a1-2)[GalNAc(a1-3)]Gal(b1-4)GlcNAc(b1-2)Man(a1-3)[Fuc(a1-2)[GalNAc(a1-3)]Gal(b1-4)GlcNAc(b1-2)Man(a1-6)]Man(b1-4)GlcNAc(b1-4)GlcNAc
Method in brief: as §1

[16] = target: Fuc(a1-2)[GalNAc(a1-3)]Gal(b1-4)[Fuc(a1-3)]GlcNAc
Method in brief: as §1

[17] = target: Fuc(a1-2)[GalNAc(a1-3)]Gal(b1-4)[Fuc(a1-3)]GlcNAc(b1-3)GalNAc
Method in brief: as §1

[18] = target: Fuc(a1-3)[Gal(b1-4)]GlcNAc(b1-2)Man(a1-3)[Fuc(a1-3)[Gal(b1-4)]GlcNAc(b1-2)Man(a1-6)]Man(b1-4)GlcNAc(b1-4)GlcNAc
Method in brief: as §1

[19] = target: Gal(a1-3)Gal
Method in brief: as §1

[20] = target: Gal(a1-4)Gal(b1-4)Glc
Method in brief: as §1

[21] = target: Gal(b1-3)GalNAc
Method in brief: as §1

[22] = target: Gal(b1-3)GalNAc(b1-4)Gal(b1-4)Glc
Method in brief: as §1

[23] = target: Gal(b1-3)GlcNAc(b1-3)Gal(b1-4)GlcNAc
Method in brief: as §1

[24] = target: Gal(b1-3)GlcNAc(b1-3)Gal(b1-4)GlcNAc(b1-6)[Gal(b1-3)GlcNAc(b1-3)]Gal(b1-4)Glc
Method in brief: as §1

[25] = target: Gal(b1-4)GlcNAc(b1-3)Gal(b1-4)GlcNAc(b1-2)Man(a1-3)[Gal(b1-4)GlcNAc(b1-3)Gal(b1-4)GlcNAc(b1-2)Man(a1-6)]Man(b1-4)GlcNAc(b1-4)[Fuc(a1-6)]GlcNAc
Method in brief: as §1

[26] = target: Gal(b1-4)GlcNAc(b1-3)Gal(b1-4)GlcNAc(b1-2)[Gal(b1-4)GlcNAc(b1-3)Gal(b1-4)GlcNAc(b1-6)]Man(a1-6)[Gal(b1-4)GlcNAc(b1-3)Gal(b1-4)GlcNAc(b1-2)Man(a1-3)]Man(b1-4)GlcNAc(b1-4)GlcNAc
Method in brief: as §1

[27] = target: Gal(b1-4)GlcNAc(b1-3)Gal(b1-4)GlcNAc(b1-3)Gal(b1-4)GlcNAc(b1-2)Man(a1-3)[Gal(b1-4)GlcNAc(b1-3)Gal(b1-4)GlcNAc(b1-3)Gal(b1-4)GlcNAc(b1-2)Man(a1-6)]Man(b1-4)GlcNAc(b1-4)[Fuc(a1-6)]GlcNAc
Method in brief: as §1

[28] = target: Gal(b1-4)GlcNAc(b1-3)Gal(b1-4)GlcNAc(b1-3)Gal(b1-4)GlcNAc(b1-2)[Gal(b1-4)GlcNAc(b1-3)Gal(b1-4)GlcNAc(b1-3)Gal(b1-4)GlcNAc(b1-6)]Man(a1-6)[Gal(b1-4)GlcNAc(b1-3)Gal(b1-4)GlcNAc(b1-3)Gal(b1-4)GlcNAc(b1-2)Man(a1-3)]Man(b1-4)GlcNAc(b1-4)[Fuc(a1-6)]GlcNAc
Method in brief: as §1

[29] = target: Gal(b1-4)GlcNAc(b1-3)Gal(b1-4)GlcNAc(b1-3)Gal(b1-4)GlcNAc(b1-3)Gal(b1-4)GlcNAc(b1-2)Man(a1-3)[Gal(b1-4)GlcNAc(b1-3)Gal(b1-4)GlcNAc(b1-3)Gal(b1-4)GlcNAc(b1-3)Gal(b1-4)GlcNAc(b1-2)Man(a1-6)]Man(b1-4)GlcNAc(b1-4)GlcNAc
Method in brief: as §1

[30] = target: Gal(b1-4)GlcNAc(b1-3)Gal(b1-4)GlcNAc(b1-3)Gal(b1-4)GlcNAc(b1-3)Gal(b1-4)GlcNAc(b1-2)Man(a1-3)[Gal(b1-4)GlcNAc(b1-3)Gal(b1-4)GlcNAc(b1-3)Gal(b1-4)GlcNAc(b1-3)Gal(b1-4)GlcNAc(b1-2)Man(a1-6)]Man(b1-4)GlcNAc(b1-4)[Fuc(a1-6)]GlcNAc
Method in brief: as §1

[31] = target: Gal(b1-4)GlcNAc(b1-3)Gal(b1-4)GlcNAc(b1-3)Gal(b1-4)GlcNAc(b1-3)Gal(b1-4)GlcNAc(b1-2)[Gal(b1-4)GlcNAc(b1-3)Gal(b1-4)GlcNAc(b1-3)Gal(b1-4)GlcNAc(b1-3)Gal(b1-4)GlcNAc(b1-6)]Man(a1-6)[Gal(b1-4)GlcNAc(b1-3)Gal(b1-4)GlcNAc(b1-3)Gal(b1-4)GlcNAc(b1-3)Gal(b1-4)GlcNAc(b1-2)Man(a1-3)]Man(b1-4)GlcNAc(b1-4)[Fuc(a1-6)]GlcNAc
Method in brief: as §1

[32] = target: Gal(b1-4)GlcNAc(b1-3)Gal(b1-4)GlcNAc(b1-3)Gal(b1-4)GlcNAc(b1-3)Gal(b1-4)GlcNAc(b1-3)Gal(b1-4)GlcNAc(b1-2)Man(a1-3)[Gal(b1-4)GlcNAc(b1-3)Gal(b1-4)GlcNAc(b1-3)Gal(b1-4)GlcNAc(b1-3)Gal(b1-4)GlcNAc(b1-3)Gal(b1-4)GlcNAc(b1-2)Man(a1-6)]Man(b1-4)GlcNAc(b1-4)GlcNAc
Method in brief: as §1

[33] = target: Gal(b1-4)GlcNAc(b1-3)Gal(b1-4)GlcNAc(b1-3)Gal(b1-4)GlcNAc(b1-3)Gal(b1-4)GlcNAc(b1-3)Gal(b1-4)GlcNAc(b1-2)[Gal(b1-4)GlcNAc(b1-3)Gal(b1-4)GlcNAc(b1-3)Gal(b1-4)GlcNAc(b1-3)Gal(b1-4)GlcNAc(b1-3)Gal(b1-4)GlcNAc(b1-6)]Man(a1-6)[Gal(b1-4)GlcNAc(b1-3)Gal(b1-4)GlcNAc(b1-3)Gal(b1-4)GlcNAc(b1-3)Gal(b1-4)GlcNAc(b1-3)Gal(b1-4)GlcNAc(b1-2)Man(a1-3)]Man(b1-4)GlcNAc(b1-4)[Fuc(a1-6)]GlcNAc
Method in brief: as §1

[34] = target: Gal(b1-4)GlcNAc(b1-3)Gal(b1-4)GlcNAc(b1-6)[Gal(b1-3)]GalNAc
Method in brief: as §1

[35] = target: Gal(b1-4)GlcNAc(b1-6)[Gal(b1-4)GlcNAc(b1-3)]GalNAc
Method in brief: as §1

[36] = target: GalNAc(a1-3)Gal
Method in brief: as §1

[37] = target: GlcNAc(a1-6)Gal(b1-4)GlcNAc
Method in brief: as §1

Row | Binder | glycan array binding signal (z-score) [1] | glycan array binding signal (z-score) [2] | glycan array binding signal (z-score) [3] | glycan array binding signal (z-score) [4] | glycan array binding signal (z-score) [5] | glycan array binding signal (z-score) [6] | glycan array binding signal (z-score) [7] | glycan array binding signal (z-score) [8] | glycan array binding signal (z-score) [9] | glycan array binding signal (z-score) [10] | glycan array binding signal (z-score) [11] | glycan array binding signal (z-score) [12] | glycan array binding signal (z-score) [13] | glycan array binding signal (z-score) [14] | glycan array binding signal (z-score) [15] | glycan array binding signal (z-score) [16] | glycan array binding signal (z-score) [17] | glycan array binding signal (z-score) [18] | glycan array binding signal (z-score) [19] | glycan array binding signal (z-score) [20] | glycan array binding signal (z-score) [21] | glycan array binding signal (z-score) [22] | glycan array binding signal (z-score) [23] | glycan array binding signal (z-score) [24] | glycan array binding signal (z-score) [25] | glycan array binding signal (z-score) [26] | glycan array binding signal (z-score) [27] | glycan array binding signal (z-score) [28] | glycan array binding signal (z-score) [29] | glycan array binding signal (z-score) [30] | glycan array binding signal (z-score) [31] | glycan array binding signal (z-score) [32] | glycan array binding signal (z-score) [33] | glycan array binding signal (z-score) [34] | glycan array binding signal (z-score) [35] | glycan array binding signal (z-score) [36] | glycan array binding signal (z-score) [37]
1 | B1 | -0.208 | -0.279 | -0.342 | 0.368 | -0.732 | 19 | -0.319 |  |  |  |  |  |  |  |  |  |  |  |  |  |  |  |  |  |  |  |  |  |  |  |  |  |  |  |  |  | 
2 | B2 |  |  |  |  |  |  |  | -0.123 | 3.83 | -0.32 | -0.391 | 0.599 | 3.36 | -0.391 | -0.329 | -0.36 | -0.336 | -0.409 | -0.376 | -0.356 | -0.351 | -0.117 | -0.053 | 1.3 | 5.22 | 0.373 | 4.02 | 4.33 | 3.48 | 3.44 | 3.19 | 3.05 | 3.6 | 0.054 | -0.007 | -0.402 | -0.386
